The campaign covered roughly 52,000 compounds. About 1,700 (3.3%) were called active. For the sample, actives were picked, then their nearest neighbours and some compounds at random. A number with no mark means an inactive call. Cut-off read from the data, not from the text of the source: active = survival mostly below about 52% (no sharp cut-off); inactive = mostly above about 56%.
Each compound was assayed on Wild type (assay: growth inhibition of S. aureus wild type versus tarO mutant, primary screen, teichoic acid synthesis inhibitors, RN4220, OD600 (AID 463173)). Settings: S. aureus RN4220 wild type/DeltatarO growth, OD600, 18 h, active compounds read low, screened at 18.75 µg/mL (by protocol).
`COc1cc(C(=O)N(CCc2ccccc2)C2CC3CCC(C2)N3C)cc(OC)c1OC` (stereo not given) showed a survival of 104%. With `O=C(c1cn(CCOc2ccc(Cl)cc2)c2ccccc12)C1CCCCC1` the survival was 9% (active). `O=C(O)c1ccc(-c2nc3ccccc3[nH]2)cc1` showed a survival of 106%. With `CCOc1ccc(-c2cc(NC(=O)Nc3ccc(Cl)cc3)c(C(=O)OC)s2)cc1` the survival was 88%. In the case of `COC(=O)c1ccc([C@@H]2Nc3c(cccc3C(F)(F)F)[C@@H]3C=CC[C@@H]32)cc1`, the survival is reported as 3% (active). For `CCc1ccc(NC(=O)c2ccc(F)c(S(=O)(=O)NC3CCCCCC3)c2)cc1`, the survival was -4% (active). In the case of `Cc1cccc(N2CCN(c3cc(C)nc4c(-c5ccc(Cl)cc5)c(C)nn34)CC2C)c1` (stereo not given), the survival is reported as 74%. `Cc1csc2nc(COC(=O)c3ccc(F)cc3)cc(=O)n12` gave a survival of 81%. With `CCN(CC)S(=O)(=O)c1ccc(C(=O)NCCSc2c(-c3ccc(OC)cc3)[nH]c3ccccc23)cc1` the survival was 124%. `CCN(CC)S(=O)(=O)c1ccc2c(c1)N(CC(=O)Nc1ccc(F)cc1F)C(=O)C1CCCN21` (stereo not given) gave a survival of 64%. For `O=C(NCc1cccnc1)c1cn(C2CC2)c2cc(N3CCN(C(=O)c4cccc(Cl)c4)CC3)c(F)cc2c1=O`, the survival was 0% (active). Compound `Cc1nc(N2CCCC2)c2c(C(=O)N3CCN(c4cc(Cl)ccc4C)CC3)c(C)oc2n1` has a survival of 99%. Compound `Cc1cccc(C(=O)N2CCc3cc(CNC(=O)c4ccnn4C)ccc32)c1` has a survival of 90%. For `Cc1nn(C)c2c1c(-c1ccccc1)cc(=O)n2Cc1ccccc1F`, the survival was 120%. For `CN(C1CCCCC1)S(=O)(=O)Cc1ccccc1`, the survival was 94%. `COc1ccc(CNCCC(c2ccc(C)cc2)c2ccco2)cc1` (stereo not given) gave a survival of 72%. With `NC(=O)CSc1nsc(SCC(N)=O)n1` the survival was 109%. Compound `COc1ccc(N2CCN(c3ccc(-c4nc(-c5ccccc5C)no4)cc3[N+](=O)[O-])CC2)cc1` has a survival of 88%. `CC1=C(C(=O)Nc2ccccc2Br)C2(CCC(C)CC2)OC1=O` (stereo not given) showed a survival of 83%. `COc1ccc(-n2ncc3c(NC4CCCC4)ncnc32)cc1` gave a survival of 129%. `Cc1cnc2c(c1SCC(=O)N(C)c1ccccc1)c(=O)n(C)c(=O)n2C` showed a survival of 100%. `CN(Cc1ccccc1)C(=O)Cn1c(=O)c2cccn2c2ccc(F)cc21` showed a survival of 81%. In the case of `CCOc1ccccc1NC(=O)c1c(NC(=O)COc2ccc(Cl)cc2)sc2c1CCCCC2`, the survival is reported as 75%. For `CC(=O)Nc1ccc(S(=O)(=O)N2CCC(Oc3ccc(-n4cnnn4)cc3)CC2)cc1`, the survival was 118%. With `Cc1nc(Nc2ccc(Cl)cc2)cc(-c2ccccc2)n1` the survival was -2% (active). Work on `COc1ccc(C2C=C(c3ccc(Cl)c(Cl)c3)Nc3ncnn32)cc1` (stereo not given) yielded a survival of 26%. With `Cc1ccc(NC(=O)N(Cc2cn(C)c3ccccc23)C2CCCCC2)cc1C` the survival was -1% (active). Work on `COc1ccc(NC(=O)CSc2nc(-c3ccc(OC)c(OC)c3)[nH]c2-c2ccc(C)cc2)cc1` yielded a survival of 139%. `Cc1ccc(-c2nc(NC(=O)CSc3cc(C)c4ccccc4n3)ns2)cc1` gave a survival of 71%. In the case of `Cn1cc(-c2cc3n(n2)CCC(=O)N3CCCC(=O)Nc2ccccc2F)c2ccccc21`, the survival is reported as 159%. Work on `CN(C)c1cc(Nc2ccc(Cl)cc2)c2c3c(onc13)-c1ccccc1C2=O` yielded a survival of 96%. For `Cc1ccc(NC(=O)c2cc(S(=O)(=O)NC3CCCCCC3)ccc2F)cc1F`, the survival was 79%. `CCc1ccc(CNCc2c(C(=O)O)n(Cc3cccc(F)c3)c3cc(OC)ccc23)cc1` was tested, and the survival was 63%. With `O=C(Nc1cc(C(F)(F)F)ccc1Cl)c1cnn(-c2ccccc2)c1-n1cccc1` the survival was -3% (active). With `Oc1ccccc1-c1nc(/C=C/c2ccccc2Cl)no1` the survival was 81%. In the case of `CC(C)(C)OC(=O)N1CCC(c2c(C(=O)N3CCN(c4ncccn4)CC3)cnn2-c2cccc(F)c2)CC1`, the survival is reported as 134%. `COc1ccc(OCCCn2c(C3CC(=O)N(c4ccc(F)cc4)C3)nc3ccccc32)cc1` (stereo not given) showed a survival of 85%. Compound `CCOc1ccc(NC(=O)C(=O)NCCc2sc(-c3ccc(C)cc3)nc2C)cc1` has a survival of 55%. `O=C(CN1CCC(NC(=O)C2CCCCC2)CC1)Nc1cccc(F)c1` showed a survival of 111%. With `CCCN(C(=O)c1cc2c(Cl)nc3ccccc3c2s1)c1cccc(C)c1` the survival was 1% (active). Work on `CC(=O)Nc1ccc(NC(=O)CCS(=O)(=O)c2ccc3c(c2)CC(=O)N3C)cc1` yielded a survival of 66%. Compound `CC1CCc2c(sc(NC(=O)CCCOc3ccccc3)c2C(N)=O)C1` (stereo not given) has a survival of 91%. `CCC1=Nc2cc(C(=O)N3CCC(C)CC3)ccc2Sc2ccc(C)cc21` was tested, and the survival was -1% (active). `O=C(COCc1cc(-c2cccs2)on1)Nc1cccc(O)c1` was tested, and the survival was -3% (active). In the case of `Cc1c(Cl)cccc1NC(=O)c1ccc2snnc2c1`, the survival is reported as 106%. Work on `Cc1ccc(-n2nnc(-c3nsc(NC(=O)c4ccccc4C)n3)c2C)cc1Cl` yielded a survival of 159%. For `COc1cc(Cl)c(C)cc1NC(=O)CC(c1ccc(F)cc1)N1Cc2ccccc2C1=O` (stereo not given), the survival was -2% (active). Compound `CCN(CC)c1ccc(NC(=O)CN2C(=O)c3cccnc3Oc3ccccc32)c(C)c1` has a survival of 135%. `Cn1c(C=Nc2ccc(Cl)cc2)nc2ccccc21` showed a survival of 111%. Compound `CC(=O)NC1CC(=O)N(c2ccc3c(c2)OCCO3)C1` (stereo not given) has a survival of 66%. In the case of `Cc1c(Cl)cccc1NC(=O)CC(c1cccs1)N1Cc2ccccc2C1=O` (stereo not given), the survival is reported as 0% (active). `COc1ccc(OC)c(CNC(=O)Cc2ccc(NC(=O)N3CCSc4ncccc43)cc2)c1` gave a survival of 64%. `O=C(Nc1cccc(C(F)(F)F)c1)N1CC2CCCN2c2ccccc21` (stereo not given) showed a survival of 55%. Compound `COc1cc2c(cc1NC(=O)COc1cc(C)cc(C)c1)oc1ccccc12` has a survival of 75%. With `CCOC(=O)c1c(S(=O)(=O)N2CCCC(C(=O)N3CCN(c4cc(C)ccc4C)CC3)C2)c(C)n(C)c1C` (stereo not given) the survival was 72%. With `CCOc1ccc(CCNC(=O)c2ccc3c(c2)N(Cc2ccccc2F)C(=O)c2ccccc2S3=O)cc1OCC` (stereo not given) the survival was 84%. With `COc1ccccc1OCCn1c(C(C)Oc2ccccc2)nc2ccccc21` (stereo not given) the survival was 76%. With `CCOc1ccc(NC(=O)NCc2cccn2Cc2ccccc2)cc1` the survival was 64%. For `O=C(NCCC1=CCCCC1)c1ccc2c(c1)N(Cc1ccc(Cl)cc1)C(=O)c1ccccc1S2(=O)=O`, the survival was 104%. Work on `COC(=O)Cn1c(SCCOc2ccccc2Cl)nc2ccccc21` yielded a survival of 81%. Work on `Cc1c(CNC2CCCCCC2)c(C(=O)O)c(C)n1Cc1ccc(F)cc1` yielded a survival of 98%. `CCOc1ccc(NC(=O)CC2C(=O)N(c3cccc(C)c3)C(=O)N2Cc2cccs2)cc1` (stereo not given) gave a survival of 85%. `COc1ccccc1OCCCn1c(C2CC(=O)N(c3ccc(F)cc3)C2)nc2ccccc21` (stereo not given) showed a survival of 101%. `Cc1ccc(Cl)cc1NC(=O)CN1C(=O)C(C)(C)c2cc(S(=O)(=O)N3CCCCC3)ccc21` was tested, and the survival was 1% (active). `O=C(Cn1c(SCC(=O)Nc2ccc(F)cc2)nc2ccccc21)NCc1ccc(F)cc1` was tested, and the survival was 63%. `Cc1cccc(NC(=O)Cn2nnc(C(=O)NCc3cccs3)c2N)c1` was tested, and the survival was 89%. With `CCN1CCN(c2ncc3c(n2)CCN(Cc2cc(Br)cs2)C3)CC1` the survival was 1% (active). Compound `COc1ccc(NC(=O)c2ccco2)cc1NC(=O)COc1cc(C)ccc1C(C)C` has a survival of 85%. Compound `COc1ccccc1NC(=O)CN(C)S(=O)(=O)c1cccc2cccnc12` has a survival of 117%. Compound `O=C1CC(CSc2nnnn2-c2ccccc2)=NN1` has a survival of 128%. `CCN(CC)C(=O)c1sc2c(c1C)c(=O)n(-c1ccc(C)c(C)c1)c(=O)n2Cc1cc(=O)n2c(C)cccc2n1` was tested, and the survival was 22%. `Cc1ccc(C(Nc2ccccn2)c2ccc3cccnc3c2O)cc1` (stereo not given) was tested, and the survival was 6% (active). `Cc1c(-c2nsc(NC(=O)c3ccccc3)n2)nnn1-c1ccc(C(F)(F)F)c(Cl)c1` was tested, and the survival was 80%. `COc1ccc(NC(=O)NC2COc3ccccc3C2)c(OC)c1` (stereo not given) was tested, and the survival was 88%. In the case of `Cc1ccn2c(Nc3ccc(C(C)C)cc3)c(-c3cccs3)nc2c1`, the survival is reported as 53%. `CCC(C(=O)OC(C)C)n1cnc2sc3c(c2c1=O)CCC(C)C3` (stereo not given) was tested, and the survival was 71%. For `CCOC(=O)c1cnc2c(C)c(Cl)ccc2c1Nc1ccc(C)cc1C`, the survival was 140%. For `CN(Cc1ccccc1)S(=O)(=O)c1nnc(NC(=O)c2ccccc2)s1`, the survival was 35%. `Cc1ccc(C)c(N2CCN(C(=O)C3CCN(Cc4nc(-c5cccc(Cl)c5)oc4C)CC3)CC2)c1` was tested, and the survival was 3% (active). `CCCSc1ncnc2c1c(-c1ccccc1)cn2-c1ccccc1OC` was tested, and the survival was 1% (active). In the case of `CC1(C)CC(=O)C/C(=N\NC(=O)CCc2ccccc2)C1`, the survival is reported as 122%. `CCCCOc1ccc(CN2C(=O)C(=O)c3cc(C)ccc32)cc1OC` gave a survival of 87%. `O=C1C2C3C=CC(C3)C2C(=O)N1c1ccc2c(c1)OCO2` (stereo not given) gave a survival of 94%. Compound `CCn1cc(CCC(=O)NCc2ccccc2OC)c2ccccc21` has a survival of 76%. `CCOc1ccccc1CNS(=O)(=O)c1cnc(N)nc1` showed a survival of 55%. For `COc1nc(-c2ccccc2)ccc1-c1noc(C(C)C)n1`, the survival was 88%. Work on `CCCCCn1c(CCCNC(=O)c2ccccc2OC)nc2ccccc21` yielded a survival of 68%. In the case of `Cc1sc2c(c1C)c(=O)n(CCc1ccccc1)c(=O)n2Cc1cccc(F)c1`, the survival is reported as 9% (active). For `Cc1ccc(CNC(=O)CCC(=O)N2CC3CCCN3c3ccccc32)cc1` (stereo not given), the survival was 82%. `COc1ccc(-c2noc(N3CCN(c4cccc(Cl)c4)CC3)n2)cc1OC` was tested, and the survival was 73%.

— PubChem BioAssay AID463173 (ICCB-Longwood Screening Facility, Harvard Medical School, 2010)
